Results reported in PubChem BioAssay (NCATS).
Records with an inconclusive call do not appear. Entries that show only a call come without a potency. Activity calls are given as the source filed them. Calls come from the whole dose curve; as a rule, active = well fitted curve in the direction sought with a large enough effect; inconclusive = small, poorly fitted or top-dose-only effect, or another doubt; inactive = no such curve, though single readings can be large; an effect the other way counts as inactive or inconclusive.

Key:
[1] = tested on: Zika virus NS2B-NS3 protease (linked construct); assay: Primary screen NINDS Rhodamine qHTS for Zika virus inhibitors (AID 1347160); note: nearly all actives have a fitted effect of over 55% in size; note: potency is the fitted concentration of half-maximal effect
In short: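 Purified NS2B-NS3 protease with the NS2B hydrophilic domain joined by a flexible linker (25 nM) in 10 mM Tris-HCl pH 8.0, 0.01% Tween 20, preincubated 15 min at RT with compound; Rhodamine110 peptide substrate 1.5 µM; fluorescence change over 15 min; 4-parameter Hill fit.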

[2] = OV-KATE Cancer Cell Toxicity qHTS against the NCATS CANVASS Library (AID 1347345); note: potency is the fitted concentration of half-maximal effect
In short: (§1)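 1000 cells/well; 4 h settle; 11-pnt titration; 72 h, 37 degrees C, 5% CO2; CellTiter-Glo, 15min RT; luminescence read.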

[3] = U-118MG Cancer Cell Toxicity qHTS against the NCATS CANVASS Library (AID 1347351); note: potency is the fitted concentration of half-maximal effect
In short: as §1

[4] = UWB1.289-WTBRCA1 Cancer Cell Toxicity qHTS against the NCATS CANVASS Library (AID 1347354)
In short: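 Cells at 1000/well were given compound 4 h after plating in an 11-point series. Viability was read by CellTiter-Glo luminescence after 72 h at 37 degrees C.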

[5] = HEK293 18hr Apoptosis Induction qHTS against the NCATS CANVASS Library (AID 1347357)
In short: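 Caspase-3/7 luminescence (DEVD substrate, Caspase-Glo) after 18 h compound exposure of HEK293 cells, 500 cells/well; 11-point series; doxorubicin titration as control.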

[6] = HPAF-II 12hr Apoptosis Induction qHTS against the NCATS CANVASS Library (AID 1347358); note: potency is the fitted concentration of half-maximal effect
In short: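 HPAF-II cells, 500/well in DMEM + 10% FBS, exposed 12 hours at 37 degrees C to compound (11-point). Caspase-Glo 3/7 added for 15 min at room temperature; luminescence reflects caspase-3/7 activity.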

[7] = biological target: Luciferin 4-monooxygenase (Photinus pyralis) (UniProt P08659); assay: Firefly luciferase counterscreen qHTS: Assay Interference Panel against the NCATS CANVASS Library (AID 1347363); note: series mostly up to about 57 µM
Luciferin 4-monooxygenase (Photinus pyralis), sequence (P08659 whole entry, looked up): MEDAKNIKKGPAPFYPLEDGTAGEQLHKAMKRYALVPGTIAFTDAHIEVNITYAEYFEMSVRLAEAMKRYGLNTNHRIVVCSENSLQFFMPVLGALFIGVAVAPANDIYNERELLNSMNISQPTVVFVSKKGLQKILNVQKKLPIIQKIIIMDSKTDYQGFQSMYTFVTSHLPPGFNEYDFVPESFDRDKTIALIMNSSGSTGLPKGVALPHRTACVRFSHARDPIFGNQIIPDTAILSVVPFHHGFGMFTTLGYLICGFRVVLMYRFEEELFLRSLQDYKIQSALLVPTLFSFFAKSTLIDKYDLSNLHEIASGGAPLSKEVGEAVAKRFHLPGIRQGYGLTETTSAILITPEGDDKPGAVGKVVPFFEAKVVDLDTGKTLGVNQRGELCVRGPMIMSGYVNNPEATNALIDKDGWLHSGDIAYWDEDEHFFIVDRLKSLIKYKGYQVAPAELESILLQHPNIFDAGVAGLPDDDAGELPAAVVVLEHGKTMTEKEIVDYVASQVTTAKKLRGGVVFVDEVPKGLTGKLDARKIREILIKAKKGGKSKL
In short: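 Purified P. pyralis luciferase (0.04 ug/mL, 4x reagent) added to Tris-acetate buffer with 0.013 mM D-luciferin, 0.013 mM ATP and 13.3 mM Mg-acetate; compounds preincubated 15 min, then luminescence read after 5 min, RT.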

[8] = SDT Cancer Cell Toxicity qHTS against the NCATS CANVASS Library (AID 1347365); note: nearly all actives have a fitted effect of over 60% in size; note: potency is the fitted concentration of half-maximal effect
In short: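 SDT dog glioma cells (500/well) exposed to an 11-point compound series for 72 hr at 37C, 5% CO2. Cytotoxicity read as ATP content by CellTiterGlo luminescence; bortezomib titration as control.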

[9] = MCF7 Cancer Cell Toxicity qHTS against the NCATS CANVASS Library (AID 1347369); note: potency is the fitted concentration of half-maximal effect
In short: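 Luminescent ATP signal (CellTiterGlo) served as the cytotoxicity read-out after MCF7 breast cancer cells had been incubated 72 hr at 37C with natural products in an 11-point titration.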

[10] = qHTS for activators of Nrf2/ARE signaling pathway screened against the NCATS CANVASS Library (AID 1347391); note: nearly all actives have a fitted effect of over 60% in size; note: potency is the fitted concentration of half-maximal effect
In short: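 ARE-bla HepG2 beta-lactamase reporter cells exposed to compounds for 16 h at 37C; CCF4 substrate 2 h, fluorescence at ex 405 nm, em 460/530 nm. Viability by CellTiter-Glo luminescence.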

[11] = qHTS for inhibitors of Wild type Zika virus screened against the NCATS CANVASS Library (AID 1347396);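 note: ATP luminescence of surviving cells so rescue from viral cell killing; series mostly up to about 46 µM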
In short: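 Vero 766 (African green monkey) cells, 1000 per well, attached overnight, then compounds were added in an 11-point series before wild-type Zika virus infection. After 72 h at 37C, cell viability was read as CellTiter Glo luminescence.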

[12] = Viability qHTS for inhibitors of the SERCaMP assay screened against the NCATS CANVASS Library (AID 1347400); note: nearly all actives have a fitted effect of over 70% in size; note: potency is the fitted concentration of half-maximal effect
In short: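 SH-SY5Y-GLuc SERCaMP MJH297-derived cells, 1000/well, plated 4 h, then exposed to compounds in an 11-point qHTS series for 48 h at 37C. Viability read as CellTiter-Glo luminescence.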

[13] = Redox Reaction Profiling qHTS: Assay Interference Panel against the NCATS CANVASS Library (AID 1347401)
In short: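 Compounds in 11-point series incubated with 5 uM resazurin and 200 uM DTT in 50 mM HEPES pH 7.3, 50 mM NaCl. Resorufin fluorescence (Ex 525/Em 598) read before and after 15 min in the dark.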

[14] = OV-SAHO Cancer Cell Toxicity qHTS against the NCATS CANVASS Library (AID 1347348); note: nearly all actives have a fitted effect of over 55% in size; note: potency is the fitted concentration of half-maximal effect
In short: as §1

[15] = SW1088 Cancer Cell Toxicity qHTS against the NCATS CANVASS Library (AID 1347350); note: nearly all actives have a fitted effect of over 75% in size; note: potency is the fitted concentration of half-maximal effect
In short: as §1

[16] = A2780 Cisplatin Sensitive Ovarian Cancer Cell Toxicity qHTS against the NCATS CANVASS Library (AID 1347353); note: nearly all actives have a fitted effect of over 60% in size; note: potency is the fitted concentration of half-maximal effect
In short: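 A2780 cells, 750/well, settled 4 h at 37 °C, then treated with an 11-point compound series for 72 h. Viability was read as ATPLite luminescence after 10 min at room temperature, with bortezomib as control.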

[17] = KB-8-5-11 Cancer Cell Toxicity qHTS against the NCATS CANVASS Library (AID 1347364); note: nearly all actives have a fitted effect of over 75% in size; note: potency is the fitted concentration of half-maximal effect
In short: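 KB-8-5-11 cells, 500/well in DMEM + 10% FBS, given compounds in an 11-point series. Incubated 72 h at 37 °C. Viability by CellTiter-Glo luminescence. Confirmation also run with 1 uM tariquidar.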

[18] = qHTS for Hypoxia signaling pathway (HIF-1) antagonists against the NCATS CANVASS Library (AID 1347374); note: nearly all actives have a fitted effect of over 60% in size; note: potency is the fitted concentration of half-maximal effect
In short: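 HRE-bla ME-180 cells in medium with 0.5% dialyzed FBS received compounds (11-point series) plus CoCl2 (60 uM addition stock) for 17 hrs at 37C. Beta-lactamase activity read with CCF4 (405 nm ex, 460/530 nm em); CellTiter-Glo viability measured in same wells.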

[19] = qHTS for Antimalaria activity screened against the NCATS CANVASS Library (AID 1347380); note: nearly all actives have a fitted effect of over 40% in size; note: potency is the fitted concentration of half-maximal effect
In short: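 Red blood cells infected with P. falciparum Dd2 (2.5% hematocrit final, 0.3% parasitemia) were exposed to compounds in an 11-point qHTS series for 72 hr at 37C under 5% O2 and 5% CO2. Lysis buffer with SYBR Green was then added for 18 hr, and fluorescence was read at 485/535 nm.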

[20] = HEK293 12hr Apoptosis Induction qHTS against the NCATS CANVASS Library (AID 1347361)
In short: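 500 HEK293 cells/well; cpds pin-transferred, 11-pt conc series; 12 h, 37 degrees C/5% CO2; Caspase-Glo 3/7 added, 15 min RT dark; luminescence.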

SMILES | Potency [1] | Potency [2] | Potency [3] | Potency [4] | Potency [5] | Potency [6] | Potency [7] | Potency [8] | Potency [9] | Potency [10] | outcome [11] | Potency [12] | Potency [13] | Potency [14] | Potency [15] | Potency [16] | Potency [17] | Potency [18] | Potency [19] | outcome [20]
CC(C)=CCC[C@]12c3cc4c(cc3CC[C@@]1(C)[C@H](C)CC[C@@H]2O)[nH]c1ccccc14 | 24.7 µM (active) | inactive | inactive | inactive | inactive | inactive | inactive | inactive | inactive | inactive | inactive | inactive | inactive | – | – | – | – | – | – | –
COc1cc(/C=C/C(=O)OC[C@@H](Cc2ccc(O)c(OC)c2)[C@@H](COC(=O)/C=C/c2ccc(O)c(OC)c2)Cc2ccc(O)c(OC)c2)ccc1O | 31.1 µM (active) | – | 10.6 µM (active) | – | – | 11.8 µM (active) | inactive | – | – | inactive | – | – | inactive | 23.6 µM (active) | 8.41 µM (active) | 9.35 µM (active) | 13.2 µM (active) | 7.47 µM (active) | 0.265 µM (active) | –
C=C(C)CC[C@H](Cc1c(O)cc(O)c2c1O[C@H](c1ccc(O)cc1)CC2=O)C(=C)C | 15.6 µM (active) | inactive | inactive | inactive | inactive | inactive | inactive | – | – | – | – | inactive | – | – | 23.7 µM (active) | 23.5 µM (active) | – | – | inactive | inactive
CO[C@H]1[C@@H](OC(=O)/C(C)=C\[C@@H]2O[C@@H]2[C@H]2O[C@H]2C)[C@H](O)[C@H](OCC23C[C@@H]4[C@H](C)CC[C@H]4C4(C=O)CC2C=C(C(C)C)C34C(=O)O)O[C@@H]1C (some centres not stated) | 22 µM (active) | inactive | inactive | inactive | inactive | inactive | inactive | – | – | 16.6 µM (active) | inactive | inactive | inactive | inactive | inactive | – | inactive | inactive | – | inactive
CN1CC[C@]2(c3cccc4c3N[C@H]3N(C)CC[C@@]43[C@]34CCN(C)[C@H]3Nc3ccccc34)c3ccccc3N[C@H]12 | inactive | 18.8 µM (active) | 7.49 µM (active) | – | inactive | inactive | inactive | 4.18 µM (active) | 11.7 µM (active) | – | – | 15.2 µM (active) | inactive | 16.7 µM (active) | – | – | 18.7 µM (active) | – | 0.0375 µM (active) | inactive
C/C1=C/[C@@H](C)[C@H](O)[C@@H](O)/C=C/CC/C=C/C(=O)O[C@@H]1[C@H](C)C(=O)CCCC1CC(=O)NC(=O)C1 | inactive | inactive | inactive | inactive | – | – | inactive | 20.9 µM (active) | inactive | – | inactive | inactive | – | inactive | – | inactive | inactive | inactive | inactive | inactive
C/C(=C\CC[C@@H](C)[C@H]1CC[C@]2(C)C3=CCC4C(C)(C)[C@@H](O)C[C@@H](O)[C@]4(C)C3[C@H](O)C[C@@]12C)CO (some centres not stated) | 19.6 µM (active) | inactive | inactive | inactive | inactive | inactive | – | inactive | inactive | – | – | inactive | inactive | – | – | – | – | 14.9 µM (active) | – | inactive
CC[C@H]1[C@H](C)[C@H](c2cc(OC)c(OC)cc2OC)[C@@H](C)[C@H](c2cc(OC)c(OC)cc2OC)[C@@]12C=C(OC)C(=O)C=C2OC | 27.7 µM (active) | inactive | – | inactive | – | inactive | inactive | – | inactive | 14.8 µM (active) | inactive | – | – | 21.1 µM (active) | 18.8 µM (active) | 14.8 µM (active) | – | – | 1.88 µM (active) | –
CC(C)[C@]12CC[C@@]3(C)[C@H](C)CC[C@H](O)[C@@]3(CC1)c1cc3c(cc12)[nH]c1ccccc13 | 27.7 µM (active) | inactive | inactive | inactive | inactive | inactive | inactive | inactive | inactive | – | inactive | inactive | – | – | – | – | – | inactive | – | inactive
C/C=C/C1C=CC2CC(C)CC(C)C2C1C(=O)CC(=O)NC(CO)C/C=C/CCCCC (configuration not stated) | 11 µM (active) | 10.6 µM (active) | inactive | inactive | inactive | inactive | inactive | 1.48 µM (active) | – | 16.6 µM (active) | inactive | inactive | inactive | – | 14.9 µM (active) | – | – | 29.8 µM (active) | inactive | inactive
C[C@]12CCC[C@](C)(C(=O)O)[C@@H]1CC[C@@]1(C)c3cocc3CC[C@H]21 | 15.6 µM (active) | inactive | inactive | inactive | – | – | inactive | inactive | – | – | inactive | inactive | – | inactive | inactive | inactive | inactive | inactive | – | inactive
CCC(=O)N[C@@H](C[C@H](C)C(Cl)(Cl)Cl)C(=O)N1C(=O)C=C(OC)[C@@H]1CC(C)C | inactive | inactive | inactive | inactive | inactive | inactive | inactive | – | – | – | inactive | inactive | – | inactive | – | 26.4 µM (active) | – | inactive | inactive | –
